The campaign covered roughly 220,000 compounds. About 16,000 (7.3%) were called active. About 25% were inconclusive and are not listed. The call rests on the fitted dose curve; in most records, active means well fitted inhibition curve with a large enough effect (not every such curve was filed as active); inconclusive means small, poorly fitted or top-dose-only effect, or another doubt; inactive means no such curve, though single readings can be large or run the other way. The list comes from a sample in which actives are over-represented; it also holds similar structures and randomly drawn compounds.
These compounds were tested against Aldehyde dehydrogenase 1A1 (Homo sapiens) (UniProt P00352) (assay: qHTS Assay for Inhibitors of Aldehyde Dehydrogenase 1 (ALDH1A1)). Conditions: Purified ALDH1A1, NADH fluorescence, propionaldehyde substrate; series mostly up to 75.3 µM; activity, negative = inhibition: at the top concentration.
Potency means the concentration at half of the fitted maximal effect.
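Wherever activity, negative = inhibition is given: plate controls were no enzyme wells and a reference inhibitor.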

Aldehyde dehydrogenase 1A1 (Homo sapiens), sequence (P00352 whole entry, looked up): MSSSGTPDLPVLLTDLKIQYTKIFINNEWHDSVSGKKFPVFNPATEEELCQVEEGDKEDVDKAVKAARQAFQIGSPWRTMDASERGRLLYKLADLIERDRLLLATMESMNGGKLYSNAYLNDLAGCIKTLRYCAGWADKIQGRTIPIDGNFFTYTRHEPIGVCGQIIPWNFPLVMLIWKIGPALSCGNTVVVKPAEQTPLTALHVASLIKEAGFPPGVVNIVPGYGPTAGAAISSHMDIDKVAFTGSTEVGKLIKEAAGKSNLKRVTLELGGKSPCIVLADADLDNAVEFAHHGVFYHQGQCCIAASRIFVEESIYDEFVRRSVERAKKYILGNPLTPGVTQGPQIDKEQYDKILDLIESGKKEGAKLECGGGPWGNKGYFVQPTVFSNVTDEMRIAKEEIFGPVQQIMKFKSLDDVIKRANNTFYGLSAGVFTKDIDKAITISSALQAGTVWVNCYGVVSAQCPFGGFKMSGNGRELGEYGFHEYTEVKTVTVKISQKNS

activity, negative = inhibition, inactive:
Cc1ccc(S(=O)(=O)N2CCN(CC(=O)N/N=C/c3ccc(Br)s3)CC2)cc1 0.942%, COC(=O)CC1=NN(c2nc(C)cc(C)n2)C(=O)C1 2.76%, O=C(CN1CCN(S(=O)(=O)/C=C/c2ccccc2)CC1)Nc1ccc(N2CCOCC2)cc1 7.06%, O=C(Nc1nc(-c2ccc3c(c2)OCO3)cs1)c1ccncc1 5.35%, O=C(Nc1ccc(N2CCN(C(=O)C3CC3)CC2)cc1)c1cccs1 -2.48%, COCCN(C(=O)c1ccccc1F)c1c(N)n(Cc2ccccc2)c(=O)[nH]c1=O 6.85%, COCCn1c(N)c(N(Cc2ccccc2)C(=O)C2CCCCC2)c(=O)[nH]c1=O 6.29%, COc1cc(C(=O)N2CCOCC2)cc(OC)c1OC 12.8%, OCCC1CN(Cc2cnc(-c3ccccc3)s2)CCN1CCc1ccccc1 (stereo unspecified) -7.11%, O=C(CC(=O)N/N=C\c1ccc(F)cc1)NCCc1ccccc1 3.28%, Cc1ccc(S(=O)(=O)NC(=O)N2CCCN(Cc3ccc(F)cc3)CC2)cc1 8.46%, COc1ccc(C(=O)NNC(=O)c2cc(C)[nH]n2)cc1 12.4%, CCCCC/C=C\C/C=C\CCCCCCCCCC(N)=O -3.54%, CC(=O)C1=C(C)NC2=C(C(=O)CC(C)(C)C2)C1C (stereo unspecified) 7.86%, Cc1nnsc1C(=O)NCc1c(F)cccc1Cl 9.4%, O=C(CCc1n[nH]c(=O)[nH]c1=O)N/N=C/c1ccc(Br)o1 -3.34%, CC(C)C1=CC2=CC[C@H]3[C@](C)(C(=O)O)CCC[C@]3(C)C2CC1 (stereo partly specified) -11%, Cc1cc(C(=O)OCC(=O)NCc2ccco2)c(C)n1-c1ccccc1 -9.68%, CCCCCCCC1(C)NC(=O)N(CC(=O)Nc2cc(C)on2)C1=O (stereo unspecified) 9.73%, CSc1nc(N(C)NC(=O)c2cccc(C)c2)c2ccccc2n1 -0.565%, CC(=O)NCC(=O)N(Cc1ccco1)C1(C(=O)NC2CCCC2)CCCCC1 -4.75%, CCOc1ccc(NC(=O)C2CCCN(C(=O)Nc3ccccc3)C2)cc1 (stereo unspecified) 5.91%, Cc1cccn2c(CN(C)C3CCCc4ccccc43)c(C(=O)N3CCOCC3)nc12 (stereo unspecified) -12.9%, C/C(=C\c1ccco1)CN1CCC(N2CCC(C(=O)N3CCOCC3)CC2)CC1 -2.56%, COc1cccc(-c2nc3n(n2)C(c2ccccc2Cl)C(C(N)=O)=C(C)N3)c1 (stereo unspecified) -1.6%, O=C(Nc1cccc(NC(=O)N2CCN(c3ccccc3)CC2)c1)N1CCN(c2ccccc2)CC1 -6.69%, COC(=O)c1sc(SC)c(S(=O)(=O)C(C)C)c1N/N=C(\C#N)S(=O)(=O)c1ccccn1 -9.06%, COc1ccc(-c2csc(NC(=O)COC(=O)Cc3ccc(Cl)cc3Cl)n2)cc1 7.91%, COc1ccccc1N1CCN(CC(=O)NCCc2ccc(S(N)(=O)=O)cc2)CC1 5.14%, OCCC1CN(Cc2ccc(Oc3ncccn3)cc2)CCN1CCc1ccccc1 (stereo unspecified) -2.06%, CCOC(=O)C1(Cc2cccc(OC)c2)CCN(C(C)COC)CC1 (stereo unspecified) -9.4%, COc1ccc(OC)c(/C=N/NC(=O)CSc2nnc(C)n2-c2ccccc2)c1 -10.8%, O=C1NC(c2cccc(Cl)c2)Nc2ccccc21 (stereo unspecified) 2.54%, COC(=O)c1sc(=S)n(-c2ccc(Cl)cc2)c1C -15.1%, Cc1c(C(N)=O)sc2ncn(CCOc3ccccc3)c(=O)c12 -1.68%, O=C(NCCN1CCOCC1)Nc1cccc(Cl)c1 -0.392%, Oc1c(CN2CCN(c3ccc(F)cc3)CC2)cc(Cl)c2cccnc12 6.3%, Cc1nn(CC2CC2)c(=O)n1N(C)c1ncc(C(F)(F)F)cc1Cl 11.8%, Cc1ccsc1C1C(C#N)=C(N)OC2=C1C(=O)CC(C)C2 (stereo unspecified) 1.99%, CCn1c(Cc2ccccc2)nnc1SCC(=O)Nc1ccccc1 3.56%

Potency, active:
Cc1nn(-c2ccccc2)c2c1C(c1ccc(F)cc1)C(C#N)=C(N)O2 (stereo unspecified) 3.55 µM, Cc1nc(-c2ccccc2)sc1C(=O)/C=C/c1ccccc1 3.55 µM, Cc1cc(-c2ccc(/C=N/n3cnnc3)o2)c([N+](=O)[O-])cc1C 10 µM, O=C(CC1SC(=Nc2ccccc2)N(Cc2ccccn2)C1=O)Nc1cccc(Cl)c1 (stereo unspecified) 20 µM, CCOc1ccc(N2C(=O)/C(=C/c3ccc(C)o3)N(C)C2=S)cc1 7.94 µM, CCCC(O)(CCC)C(=O)NN(C(=O)CCl)c1cccc(C)c1 39.8 µM, CCn1c2ccccc2c2cc(NC(=O)CNC)ccc21 25.1 µM, CC(C)NC(=S)N1CCN(C(c2ccccc2)c2ccccc2)CC1 10 µM, O=C1CCCC(O)=C1N=Nc1ccc2ncsc2c1 25.1 µM, CN1C=CC=C/C1=C1\SC(=S)N(Cc2ccccc2)C1=O 12.6 µM

Potency, inactive:
CCOC(=O)c1c(C)[nH]c(C(=O)COc2ccc3c(c2)OCO3)c1C

From PubChem BioAssay AID1030 (National Center for Advancing Translational Sciences (NCATS), 2008)
